Records with an inconclusive call do not appear. Values without a mark were called inactive. Activity calls are given as the source filed them. The call rests on the fitted dose curve; in most records, active means well fitted inhibition curve with a large enough effect; inconclusive means small, poorly fitted or top-dose-only effect; inactive means flat fitted curve, though single readings scatter.
Molecular target: Luciferin 4-monooxygenase (Photinus pyralis) (UniProt P08659)
Assay: Counterscreen Assay for Enhancers of SMN2 Splice Variant Expression: Interaction with Luciferase Reporter
Description: NIH Chemical Genomics Center [NCGC] NIH Molecular Libraries Probe Production centers Network [MLPCN] MLPCN Grant: R03 MH084179-01 Assay Submitter (PI): Elliot Androphy NCGC Assay Overview: Spinal muscular atrophy (SMA) is caused by insufficient levels of the survival motor neuron protein SMN. The SMN locus on chromosome 5q13 contains two inverted copies of SMN called SMN1 and SMN2 which are 99% identical at the amino acid level. SMN1 is a fully functional protein and SMN2 skips exon 7 90% of the time. Skipping of exon 7 produces non-functional protein product. 10% of the SMN2 protein includes exon 7 and is fully functional. In the SMA disease state, mutations in the SMN1 locus are the cause of the disease state. Because only 10% of SMN2 is of the fully functional form, it is not sufficient to overcome the deficiency produced by the loss of the SMN1 product. A therapy that either increases the amount of SMN2 product made increases the inclusion of exon 7 has been proposed for the treatment of SMA. We have designed an assay to identify small molecules that can increase the amount of functional SMN2 product by appending a luciferase reporter gene after the native SMN2 gene, such that inclusion of exon 7 in the expressed product places the luciferase sequence in frame, thus generating functional luciferase enzyme. One potential source of false positives in the primary screening assay is stabilization of the reporter luciferase via direct binding. […]
NCGC Assay Protocol Summary: The primary screen utilizes a luciferase reporter gene assay, combining the promoter and splicing based cassettes in tandem with the major portion of the native SMN1 cDNA, and then transfected into HEK293 cells. […] Sequence, Parameter, Value, Description (1) Reagent, 2.5 uL, Enzyme in buffer (note A) (2) Compound, 23 nL, From stock solutions (3) Time, 5 minutes, Room temp (4) Reagent#2.5 ul, Luciferase detection reagent (note B) (5) Detector, 1 sec integrate, Luminescent read on Viewlux (note C) Sigma enzyme (1 mg) considered to be MW 61,000 diluted in 357 ul assay buffer to 50 uM stock. […]

Luciferin 4-monooxygenase (Photinus pyralis), sequence (P08659 whole entry, looked up, canonical isoform): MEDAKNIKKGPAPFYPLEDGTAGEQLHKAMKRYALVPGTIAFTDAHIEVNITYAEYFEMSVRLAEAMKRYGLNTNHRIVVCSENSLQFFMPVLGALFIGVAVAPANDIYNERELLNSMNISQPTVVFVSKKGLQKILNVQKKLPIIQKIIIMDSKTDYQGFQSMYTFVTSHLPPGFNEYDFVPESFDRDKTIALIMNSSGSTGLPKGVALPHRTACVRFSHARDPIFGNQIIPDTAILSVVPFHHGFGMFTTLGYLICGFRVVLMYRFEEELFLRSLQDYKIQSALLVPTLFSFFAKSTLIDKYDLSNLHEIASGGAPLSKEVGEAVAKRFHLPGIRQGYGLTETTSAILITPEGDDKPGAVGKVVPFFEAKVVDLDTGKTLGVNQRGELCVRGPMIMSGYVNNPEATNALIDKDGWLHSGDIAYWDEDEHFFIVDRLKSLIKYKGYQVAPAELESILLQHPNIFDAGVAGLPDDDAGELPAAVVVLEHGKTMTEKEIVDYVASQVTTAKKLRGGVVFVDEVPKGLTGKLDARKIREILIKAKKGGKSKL

In the case of `CC[C@]1(O)CC(O[C@@H]2CC(N(C)C)C(O)C(C)O2)c2c(cc3c(c2O)C(=O)c2c(O)cccc2C3=O)C1C(=O)OC` (stereo partly drawn), the Potency is reported as “inactive”.

`O=C(C1CCN(c2nc3ccc(Br)cc3s2)CC1)N1CCC2(CC1)OCCO2` was tested, and the Potency was 7.08 µM (active).

In the case of `C[C@@H]1O[C@@H](O[C@H]2C[C@@H](O)[C@]3(CO)[C@H]4[C@H](O)C[C@]5(C)[C@@H](C6COC(=O)C6)CC[C@]5(O)[C@@H]4CC[C@]3(O)C2)[C@H](O)[C@H](O)[C@H]1O` (stereo partly drawn), the activity change, negative = inhibition is reported as 13.4% [at 48.7 pM].
